In PubChem BioAssay (NCI):
The panel holds about 83,000 compounds, 20% with a hit somewhere; the sample as a whole holds those more often.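 Percent growth is the endpoint: 0 to 100 indicates growth inhibition (40 means 60% inhibition), 0 means no net growth, and negative values indicate cell death.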 Active and inactive are the calls of the source. The calls were made as follows: active = growth percent below 10; inactive = the rest.

Experiments:
Test in all cases: NCI-60 one-dose screen, 48 h (100 = growth as untreated, 0 = no growth, -100 = all killed)
Settings in all cases: 10 µM unless noted
SR leukemia = test system: SR leukemia
RPMI-8226 leukemia = test system: RPMI-8226 leukemia
OVCAR-8 ovarian = test system: OVCAR-8 ovarian
OVCAR-5 ovarian = test system: OVCAR-5 ovarian
OVCAR-4 ovarian = test system: OVCAR-4 ovarian
SK-OV-3 ovarian = test system: SK-OV-3 ovarian
IGROV1 ovarian = test system: IGROV1 ovarian
OVCAR-3 ovarian = test system: OVCAR-3 ovarian
HS 578T breast = test system: HS 578T breast
NCI/ADR-RES ovarian = test system: NCI/ADR-RES ovarian
T-47D breast = test system: T-47D breast
BT-549 breast = test system: BT-549 breast
MDA-MB-435 melanoma = test system: MDA-MB-435 melanoma
SW-620 colon = test system: SW-620 colon
MCF7 breast = test system: MCF7 breast
HCT-116 colon = test system: HCT-116 colon
HCC-2998 colon = test system: HCC-2998 colon
KM12 colon = test system: KM12 colon

Measured: growth

CN(C)c1ccc(/C=C/C2=[N+](C)c3ccccc3C2(C)C)cc1
active: SR leukemia 6.36% | RPMI-8226 leukemia -20.3% | SK-OV-3 ovarian 4.03% | MCF7 breast 5.64% | KM12 colon 7.96%
inactive: OVCAR-8 ovarian 14.8% | OVCAR-5 ovarian 35.6% | OVCAR-4 ovarian 31.2% | IGROV1 ovarian 34.7% | OVCAR-3 ovarian 10% | HS 578T breast 43.3% | NCI/ADR-RES ovarian 77.8% | T-47D breast 20.5% | BT-549 breast 17.2% | MDA-MB-435 melanoma 12.9% | SW-620 colon 37.7% | HCT-116 colon 15.7% | HCC-2998 colon 28%

CCN=c1sc2c(n1NC(=O)c1cc3ccc1CCc1ccc(cc1)CC3)C(=O)c1ccccc1C2=O
active: SR leukemia -3.66% | RPMI-8226 leukemia -33.6% | OVCAR-8 ovarian -82.6% | OVCAR-5 ovarian -77.4% | OVCAR-4 ovarian -98.4% | IGROV1 ovarian -39.8% | OVCAR-3 ovarian -18.8% | HS 578T breast -8.98% | NCI/ADR-RES ovarian -22.8% | T-47D breast -19.8% | BT-549 breast -97.4% | MDA-MB-435 melanoma -97.1% | SW-620 colon -56.6% | MCF7 breast -63.1% | HCT-116 colon -50.9% | HCC-2998 colon -37.9% | KM12 colon -29.9%
inactive: SK-OV-3 ovarian 62%

Cn1cc(-c2csc(-c3cn(CCO)c4ccc(F)cc34)n2)c2cccnc21
active: T-47D breast 9.75% | MDA-MB-435 melanoma 1.7%
inactive: SR leukemia 20.7% | RPMI-8226 leukemia 62.6% | OVCAR-8 ovarian 75.9% | OVCAR-5 ovarian 65.6% | OVCAR-4 ovarian 36% | SK-OV-3 ovarian 73% | IGROV1 ovarian 51.9% | OVCAR-3 ovarian 49.7% | HS 578T breast 79.8% | NCI/ADR-RES ovarian 45.5% | BT-549 breast 52.8% | SW-620 colon 29.8% | MCF7 breast 34.9% | HCT-116 colon 35.8% | HCC-2998 colon 64.1% | KM12 colon 30.6%

COc1cc(C2CC(c3cccc(Nc4ccncc4)c3)=Nc3c(N)ncnc3N2)cc(OC)c1OC (centres undefined)
inactive: SR leukemia 30.1% | RPMI-8226 leukemia 71.8% | OVCAR-8 ovarian 93.6% | OVCAR-5 ovarian 111% | OVCAR-4 ovarian 84.1% | SK-OV-3 ovarian 88.3% | IGROV1 ovarian 95.8% | OVCAR-3 ovarian 88.9% | HS 578T breast 95% | NCI/ADR-RES ovarian 96.7% | T-47D breast 62.2% | BT-549 breast 113% | MDA-MB-435 melanoma 69.7% | SW-620 colon 90.6% | MCF7 breast 57.6% | HCT-116 colon 87.9% | HCC-2998 colon 95.4% | KM12 colon 69%

COc1cc(OCc2cccc(-c3ccc4c(c3)OCCO4)c2C)cc(OC)c1C=O
inactive: SR leukemia 37.3% | RPMI-8226 leukemia 29.6% | OVCAR-8 ovarian 70.4% | OVCAR-5 ovarian 68.7% | OVCAR-4 ovarian 35.9% | SK-OV-3 ovarian 93.2% | IGROV1 ovarian 68.1% | OVCAR-3 ovarian 60.5% | HS 578T breast 75.9% | NCI/ADR-RES ovarian 70.4% | T-47D breast 10.1% | BT-549 breast 56.6% | MDA-MB-435 melanoma 52.9% | SW-620 colon 70.2% | MCF7 breast 22.6% | HCT-116 colon 44.1% | HCC-2998 colon 70.3% | KM12 colon 78.9%

Cc1ccc(C2(C)NC(=O)N(CC(=O)Nc3cccc(C)c3)C2=O)cc1 (centres undefined)
inactive: RPMI-8226 leukemia 67.8% | OVCAR-8 ovarian 105% | OVCAR-5 ovarian 97.1% | OVCAR-4 ovarian 99.3% | SK-OV-3 ovarian 97.6% | IGROV1 ovarian 105% | OVCAR-3 ovarian 111% | HS 578T breast 102% | NCI/ADR-RES ovarian 94.8% | T-47D breast 94.4% | BT-549 breast 90.9% | MDA-MB-435 melanoma 108% | SW-620 colon 106% | MCF7 breast 91.2% | HCT-116 colon 96.1% | HCC-2998 colon 102% | KM12 colon 96.6%
active: SR leukemia -22.7%

O=C(c1ccc(F)cc1)C1CCN(CCn2c(=O)[nH]c3ccccc3c2=O)CC1
inactive: SR leukemia 99.9% | RPMI-8226 leukemia 104% | OVCAR-8 ovarian 103% | OVCAR-5 ovarian 99.9% | OVCAR-4 ovarian 109% | SK-OV-3 ovarian 102% | IGROV1 ovarian 111% | OVCAR-3 ovarian 96.9% | HS 578T breast 108% | NCI/ADR-RES ovarian 102% | T-47D breast 102% | BT-549 breast 107% | MDA-MB-435 melanoma 104% | SW-620 colon 102% | MCF7 breast 97.6% | HCT-116 colon 110% | HCC-2998 colon 105% | KM12 colon 104%

COC(=O)c1nc(-c2ccc(C)cc2)oc1N1CCOCC1
inactive: SR leukemia 80.3% | RPMI-8226 leukemia 88% | OVCAR-8 ovarian 107% | OVCAR-5 ovarian 88.1% | OVCAR-4 ovarian 109% | SK-OV-3 ovarian 94.9% | IGROV1 ovarian 89.5% | OVCAR-3 ovarian 107% | HS 578T breast 108% | NCI/ADR-RES ovarian 96.7% | T-47D breast 87.3% | BT-549 breast 87.1% | MDA-MB-435 melanoma 103% | SW-620 colon 99.7% | MCF7 breast 83% | HCT-116 colon 97.8% | HCC-2998 colon 104% | KM12 colon 104%
